About 79,000 compounds went through this panel and 15% of them were active in at least one assay; those are over-represented in the sample as a whole. Cut-off read from the data, not from the text of the source: active = growth inhibition above about 70%; inactive = the rest.
What was measured:
[1] = NCI Yeast Anticancer Drug Screen. Data for the rad50 strain (AID 155);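 note: 0% = growth of vehicle-only cultures of the same strain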; details: S. cerevisiae rad50 strain growth inhibition; at 50.0 µM; active compounds read high
Procedure, shortened: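 A DNA repair-deficient yeast mutant serves as the test organism; compound-induced growth inhibition is calculated against vehicle-treated cells.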

[2] = NCI Yeast Anticancer Drug Screen. Data for the mec2-1 strain (AID 157); details: S. cerevisiae mec2-1 strain, at 50.0 µM, active compounds read high
Procedure, shortened: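 Compounds were applied to mec2-1 yeast cells. Their growth was then compared with that of vehicle-treated cultures to give growth inhibition.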

[3] = NCI Yeast Anticancer Drug Screen. Data for the sgs1 mgt1 strain (AID 161);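 note: 0% = growth of cultures given vehicle only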; details: S. cerevisiae sgs1 mgt1 strain, at 50.0 µM, active compounds read high
Procedure, shortened: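 This yeast growth screen uses a strain with defined DNA-repair lesions; compound-treated growth is compared with vehicle-treated growth.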

[4] = NCI Yeast Anticancer Drug Screen. Data for the cln2 rad14 strain (AID 165);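 note: 0% = growth equal to vehicle treated cultures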; details: S. cerevisiae cln2 rad14 strain, at 50.0 µM, active compounds read high
Procedure, shortened: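 Strain: cln2 rad14 yeast, altered in cell cycle control and DNA damage repair. Read-out: growth inhibition vs vehicle.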

[5] = NCI Yeast Anticancer Drug Screen. Data for the bub3 strain (AID 167); details: S. cerevisiae bub3 mutant strain, at 50.0 µM, active compounds read high
Procedure, shortened: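 Inhibition values come from growth of compound-treated mutant yeast normalised to vehicle-treated controls.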

[6] = NCI Yeast Anticancer Drug Screen. Data for the mlh1 rad18 strain (AID 175); details: S. cerevisiae mlh1 rad18 strain growth inhibition; at 50.0 µM; active compounds read high
Procedure, shortened: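 A repair-deficient yeast strain is exposed to test compound, and growth is scored relative to vehicle-treated controls.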

Measured: growth inhibition

CC(=O)N(CN1C(=O)CCC1C(=O)O)c1ccccc1Cl (stereo unspecified)
inactive: [1] 10.3% | [2] 14.4% | [3] -13.6% | [4] -4.35% | [5] -3.85% | [6] -40.5%

CC(Cc1ccccc1)Nc1ccccc1 (stereo unspecified)
inactive: [1] 17.8% | [2] 3.5% | [3] 31.4% | [4] -10.3% | [5] -12.5% | [6] 62.4%

c1c[nH]c(C2=NCCCCC2)c1
inactive: [1] 1.85% | [2] -6.95% | [3] 2.2% | [4] -3% | [5] -5.2% | [6] -29.1%

CCOC(=O)NC(=O)c1cn(CCN2CCN(c3ncnc4nc[nH]c34)CC2)c(=O)[nH]c1=O
inactive: [1] 18.9% | [2] 16.6% | [3] 14.4% | [4] 12.7% | [5] -4.3% | [6] 23.1%

CCN1N=CSC12C(=O)N(c1ccccc1)C(=O)N2c1ccccc1 (stereo unspecified)
inactive: [1] -20.6% | [2] -15.1% | [3] -31.9% | [4] 0.35% | [5] -14.7% | [6] -38.6%

CC(C)(C)c1ccc(C(=O)N2CCOC23CCCCC3)cc1
inactive: [1] -11.7% | [2] -20.1% | [3] 7.25% | [4] 3.2% | [5] 17.1% | [6] -38.5%

CCCCCSC
inactive: [1] 21% | [2] -12.1% | [3] 11.2% | [4] 10.1% | [5] 7.9% | [6] 28.6%

Cc1ccc2c(c1)CCCN2
inactive: [1] 7.2% | [2] 11.2% | [3] 4.65% | [4] 21.6% | [5] 9.8% | [6] 7.55%

CCOC(=O)C(C)(Cc1cccc2ccccc12)C(=O)OCC
inactive: [1] -33.6% | [2] -19.3% | [3] 5.1% | [4] -54.2% | [5] 29.8% | [6] -24.9%

O=C1CSC(c2c(F)cccc2Cl)N1c1nncs1 (stereo unspecified)
inactive: [1] 9.4% | [2] -2% | [3] 31.4% | [4] 13% | [5] 29.6% | [6] 10%

CC(=O)OCCn1c2ccccc2nc2cc3c(cc21)c(Cl)c(=O)c1ccccc13
inactive: [1] 29.6% | [2] 14.3% | [3] 21.1% | [4] 25.6% | [5] -1.6% | [6] 13.4%

CCNc1ccc(C)cc1
inactive: [1] 55.4% | [2] -4.1% | [3] 0.1% | [4] -14% | [5] -5.15% | [6] 33.5%

O=C(NCCc1ccccc1Br)c1ccccc1
inactive: [1] 8.25% | [2] -26.6% | [3] -5.95% | [4] 18.8% | [5] 28.7% | [6] -6.35%

CN(C)C(=O)Nc1ccc(F)cc1
inactive: [1] -5.75% | [2] -25.6% | [3] 13.6% | [4] -20.6% | [5] -24.9% | [6] -16.6%

COc1ccc(C2OC(C)C(C)O2)cc1 (stereo unspecified)
inactive: [1] -9.3% | [2] 10.4% | [3] -1.5% | [4] -42.6% | [5] -8.35% | [6] -8%

Cc1cnc(-c2ccccc2)o1
inactive: [1] 8.7% | [2] 5.4% | [3] -4.8% | [4] 3.9% | [5] 0.9% | [6] -12.7%

CC(C)(C)c1cc(CCC(=O)Nc2ccc(Cl)cc2)[nH]c(=S)n1
inactive: [1] 1.85% | [2] -16.1% | [3] 0.4% | [4] -8.85% | [5] -5.85% | [6] -14.8%

Clc1ccc2sc3c(c2c1)CCNC3
inactive: [1] 2.8% | [2] 0.1% | [3] -6.75% | [4] -31.4% | [5] -26% | [6] 13.6%

CC1(C2c3ccccc3CC2OC2CCCCO2)CO1 (stereo unspecified)
inactive: [1] -8.35% | [2] -10.6% | [3] -9.5% | [4] -10.2% | [5] -5.75% | [6] 2.35%

O=C(Nc1ccc(S(=O)(=O)N2CCCCC2)cc1)OC(c1ccccc1)c1ccccc1
inactive: [1] 38.3% | [2] -6.6% | [3] 27.4% | [4] 15.9% | [5] -11.7% | [6] 6.05%

CCCC1OCC=CCO1
inactive: [1] 3.75% | [2] -23.6% | [3] -21.1% | [4] -1.45% | [5] -33.5% | [6] 20.4%

COn1nnc2ccccc21
inactive: [1] -21% | [2] -13.8% | [3] -19.9% | [4] 5.15% | [5] 7.9% | [6] -18.1%

Oc1ccccc1C=Nc1cccnc1
inactive: [1] 6.75% | [2] -19.5% | [3] -2.45% | [4] -7.2% | [5] -0.6% | [6] 8.7%

O=[N+]([O-])C(/C=C(\Cl)[N+](=O)[O-])=C(N1CCOCC1)N1CCOCC1
inactive: [1] -4.7% | [2] -1.2% | [3] 24.9% | [4] -9.5% | [5] 13.9% | [6] 5.45%

Cc1c(C)c(O)c(SC(CC(=O)O)C(=O)O)c(C)c1O (stereo unspecified)
inactive: [1] 14.8% | [2] 37.8% | [3] 41.1% | [4] 1.65% | [5] 21.7% | [6] 44.1%

CCC(C)CCC(N)C(=O)O (stereo unspecified)
inactive: [1] 2.3% | [2] 11.4% | [3] -3.95% | [4] -0.1% | [5] 2% | [6] 1.75%

CC(C)c1ccc2nc3ccc(C(=O)NCCN(C)C)cn3c(=O)c2c1
inactive: [1] -15.8% | [2] -0.25% | [3] -10.4% | [4] 2.65% | [5] -1% | [6] 9%

CCC(=O)OCC(OC(=O)CC)C(OC(=O)CC)C(OC(=O)CC)C(COC(=O)CC)OC(=O)CC (stereo unspecified)
inactive: [1] -0.5% | [2] 6.95% | [3] -16.6% | [4] -31.6% | [5] 1.35% | [6] -3.75%

COc1ccc(CC2(C(=O)O)NCCc3cc(O)c(OC)cc32)cc1O (stereo unspecified)
inactive: [1] 16.7% | [2] -3.25% | [3] -13.7% | [4] 4.15% | [5] -0.5% | [6] -5.5%

C=CCCCCCCCCCCCCCCC
inactive: [1] -36% | [2] -26.9% | [3] -26.2% | [4] 5.3% | [5] -31.9% | [6] -35%

CCOc1cc(N)nc(N)n1
inactive: [1] 13.1% | [2] -10.3% | [3] 7.15% | [4] 5.9% | [5] 5.65% | [6] -7.75%

Nc1ncc2c(n1)CSCC2=O
inactive: [1] -9.4% | [2] 27.7% | [3] 14.1% | [4] -2.7% | [5] 16.9% | [6] 12%

NCCCC(=O)NCCCC(=O)O
inactive: [1] 19.9% | [2] -5.75% | [3] -2.25% | [4] -15.9% | [5] -6.75% | [6] 2%

CC1COC(c2ccc(Cl)cc2Cl)O1 (stereo unspecified)
inactive: [1] 8.35% | [2] -2.4% | [3] -1.1% | [4] 1.25% | [5] 2.75% | [6] -0.65%

CCCNC(=O)c1nc(SC)sc1NC(=O)c1ccccc1
inactive: [1] 10.3% | [2] 3.5% | [3] -50.1% | [4] 17.6% | [5] 1.95% | [6] 10.9%

CN(C)c1ccc(-c2ccncc2)cc1
inactive: [1] 21.6% | [2] 15.2% | [3] 18.9% | [4] -11.8% | [5] 17.4% | [6] 17.2%

CCc1ccc(O[Si](C)(C)C)cc1
inactive: [1] 5.35% | [2] 3.25% | [3] -15.6% | [4] -25.4% | [5] -21.9% | [6] -3.9%

CCCc1c(OC(=O)c2ccc([N+](=O)[O-])cc2)cccc1OC(=O)c1ccc([N+](=O)[O-])cc1
inactive: [1] 20.1% | [2] 1.1% | [3] 12.8% | [4] 18.1% | [5] -3.95% | [6] 7.55%

CC1=CCS(=O)(=O)C1
inactive: [1] 22.4% | [2] 1.55% | [3] 12.2% | [4] 10.3% | [5] -4.1% | [6] 29%

CC1=Nc2ccccc2NC(C)(C)C1
inactive: [1] 30.1% | [2] 23.4% | [3] 29.5% | [4] 13.9% | [5] 15.2% | [6] 20.4%

CN1C2CCC1/C(=C/c1cccc3c1OCO3)C(=O)/C2=C\c1cccc2c1OCO2
inactive: [1] 27.8% | [2] 19.8% | [3] 20.4% | [4] -52% | [5] 32.3% | [6] 27.1%

— PubChem BioAssay (NCI)
